Laboratory results reported in PubChem BioAssay (EPA / NIEHS).
Results filed as inconclusive are left out. The source made the active and inactive calls. The calls were made as follows, unless noted: active = hit-call score of the fitted dose curve at least 0.9, where 1 is the maximum; inactive = score below 0.9.

Key:
[1] = CCTE_Shafer_MEA_acute_burst_number: CCTE's Neural Acute Assay for Single-Electrode Bursts, Shafer Lab (AID 2284013)
Summary of the method: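 Percent change in single-electrode burst number per well, from 40-min recordings taken before and after adding compound (0.03-40 uM) to primary rat cortical neurons on MEA plates at DIV 13 or 15, 37 C.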

[2] = CCTE_Shafer_MEA_acute_burst_duration_mean: CCTE's Neural Acute Assay for Mean Burst Duration, Shafer Lab (AID 2284014);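 also: hits are decreases in mean burst duration relative to DMSO controls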
Summary of the method: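 Rat cortical cultures, DIV 13/15; 40 min baseline, then 40 min with compound (0.03-40 uM), 37 C. Spikes: 300-5000 Hz band-pass, 8x rms threshold. Read-out: % change in mean single-electrode burst duration, DMSO-referenced, loss direction.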

[3] = CCTE_Shafer_MEA_acute_per_burst_spike_number_mean: CCTE's Neural Acute Assay for Average Number of Spikes Per Burst, Shafer Lab (AID 2284015);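 also: hits are decreases in mean spikes per burst versus baseline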
Summary of the method: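 We recorded spontaneous network firing of rat cortical neurons for 40 min before and 40 min during exposure to compound at 0.03-40 uM, at 37 C. Spikes were detected adaptively at 8x rms noise, and the change in average spikes per burst was fitted against DMSO.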

[4] = CCTE_Shafer_MEA_acute_interburst_interval_mean: CCTE's Neural Acute Assay for Mean Interburst Interval, Shafer Lab (AID 2284016);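 also: percent change of mean interburst interval versus each well's own pre-dose baseline; curves fitted for decrease in interburst interval relative to DMSO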
Summary of the method: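 MEA recording of spontaneous network bursting in primary rat cortical cultures; mean interburst interval was compared before and after a 40-min compound exposure (0.03-40 uM) and expressed as percent change, relative to DMSO.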

[5] = CCTE_Shafer_MEA_acute_burst_percentage_mean: CCTE's Neural Acute Assay for Percentage of Spikes in a Burst, Shafer Lab (AID 2284017);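 as to AC50: curve fitted for loss of signal so potency reflects decreased burst percentage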
Summary of the method: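 Compounds were tested at 0.03-40 uM on primary rat cortical neuron networks grown over microelectrodes, with at least three wells per compound. Spontaneous firing was recorded for 40 min before and 40 min after dosing, and the change in burst percentage was computed per well.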

[6] = CCTE_Shafer_MEA_acute_burst_percentage_std: CCTE's Neural Acute Assay for Standard Deviation of Burst Percentage, Shafer Lab (AID 2284018);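 also: fitted in the negative direction so actives lower burst percentage SD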
Summary of the method: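 Rat primary cortical neurons on 48-well MEAs, DIV 13 or 15, 37 C. 40-min baseline then 40-min recording with compound (0.03-40 uM); well-level SD of per-electrode burst spike percentage, expressed as percent change from baseline.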

[7] = CCTE_Shafer_MEA_acute_per_network_burst_spike_number_std: CCTE's Neural Acute Assay for Standard Deviation of Number of Spikes in a Network Burst, Shafer Lab (AID 2284020);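 also: fitted for decrease in spike-number SD versus DMSO so actives lower it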
Summary of the method: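 Rat cortical cultures, DIV 13/15, 37 C; 20-min stabilisation, 40-min baseline, compound 0.03-40 uM, 40-min re-record. Spikes detected at 8x rms noise (300-5000 Hz band-pass). Readout: % change from baseline in per-burst spike-number SD.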

[8] = CCTE_Shafer_MEA_acute_network_burst_percentage: CCTE's Neural Acute Assay for Percentage of Network Bursts, Shafer Lab (AID 2284022);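 also: curves fitted for loss so actives lower network burst percentage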
Summary of the method: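 Rat cortical cultures, DIV 13/15; 20 min equilibration, 40 min baseline, compound 0.03-40 uM, 40 min recording, 37 C. Spikes: 300-5000 Hz band-pass, threshold 8x rms noise. Readout: % change in network-burst spike fraction; loss direction vs DMSO.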

[9] = molecular target: Estrogen receptor (Homo sapiens) (UniProt P03372); experiment: CCTE_Deisenroth_AIME_96WELL_LUC_Active: CCTE's 96-well Estrogen Receptor Transactivation Assay with AIME metabolic competence (ERTA luciferase; metabolism positive), Deisenroth Lab (AID 2284023; active = hit-call score of the fitted dose curve at least 0.9, where 1 is the maximum)
Sequence of Estrogen receptor (Homo sapiens) (P03372 whole entry, looked up): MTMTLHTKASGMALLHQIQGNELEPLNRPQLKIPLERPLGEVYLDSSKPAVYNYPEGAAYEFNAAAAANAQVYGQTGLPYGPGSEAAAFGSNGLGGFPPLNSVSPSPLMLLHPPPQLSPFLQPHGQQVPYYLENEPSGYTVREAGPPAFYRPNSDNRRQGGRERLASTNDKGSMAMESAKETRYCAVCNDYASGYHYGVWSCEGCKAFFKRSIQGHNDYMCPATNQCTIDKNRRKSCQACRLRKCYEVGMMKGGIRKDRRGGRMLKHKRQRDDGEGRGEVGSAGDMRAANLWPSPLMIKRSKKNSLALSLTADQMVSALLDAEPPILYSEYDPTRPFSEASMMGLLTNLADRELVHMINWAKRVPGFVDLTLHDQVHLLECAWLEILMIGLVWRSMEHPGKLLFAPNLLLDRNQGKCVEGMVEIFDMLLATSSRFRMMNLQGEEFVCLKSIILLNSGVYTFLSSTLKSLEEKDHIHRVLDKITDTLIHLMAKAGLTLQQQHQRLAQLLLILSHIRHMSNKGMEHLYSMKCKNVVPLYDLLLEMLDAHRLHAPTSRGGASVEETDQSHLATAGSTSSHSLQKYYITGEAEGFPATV
Summary of the method: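 Metabolism-positive mode: induced rat hepatic S9 in alginate microspheres conditions test solutions (0.002 - 200 uM, 10 points) for 2 hours. VM7Luc4E2 ER luciferase reporter cells then exposed 24 h; positive-direction fit against 17beta-estradiol, n=4 typical.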

[10] = CCTE_Shafer_MEA_acute_cross_correlation_area: CCTE's Neural Acute Assay for Area of Cross Correlation, Shafer Lab (AID 2284024);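 also: area under pooled inter-electrode spike cross-correlation near zero lag as percent change from own baseline; curves fitted for loss of cross-correlation area so actives lower synchrony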
Summary of the method: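 Rat cortical cultures, DIV 13/15, MEA; spikes detected at 8x rms noise (300-5000 Hz band-pass). Compound 0.03-40 uM, ≥3 wells each. Readout: % change in pooled inter-electrode cross-correlation area vs own baseline; DMSO negative control.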

[11] = molecular target: Estrogen receptor (Homo sapiens) (UniProt P03372); experiment: CCTE_Deisenroth_AIME_96WELL_LUC_Inactive: CCTE's 96-well Estrogen Receptor Transactivation Assay without AIME metabolic competence (ERTA luciferase; metabolism negative), Deisenroth Lab (AID 2284025; active = hit-call score of the fitted dose curve at least 0.9, where 1 is the maximum)
Summary of the method: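 Metabolism-negative arm: chemicals (0.002–200 uM, 10 points) incubated 2 h with alginate-water microspheres, then medium moved onto VM7Luc4E2 cells for 24 h luciferase read-out. Positive direction vs 17beta-estradiol; n≥4 experiments.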

[12] = CCTE_Shafer_MEA_acute_cross_correlation_HWHM: CCTE's Neural Acute Assay for Cross Correlation at Half Width at Half Maximum, Shafer Lab (AID 2284026);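 also: percent change per well from pre-dose baseline in spike cross-correlogram half width; hits are a decrease in cross-correlogram half width relative to DMSO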
Summary of the method: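 Read-out: half width at half maximum of action-potential cross-correlogram, percent change versus pre-treatment baseline, fitted in loss direction against DMSO. Rat cortical cultures, DIV 13 or 15, dosed 0.03-40 uM, 40-min recordings at 37 C.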

[13] = CCTE_Shafer_MEA_acute_synchrony_index: CCTE's Neural Acute Assay for Synchrony, Shafer Lab (AID 2284027);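 also: network synchrony index of spontaneous spiking in primary rat cortical neurons on MEAs; fitted for loss of signal so actives lower synchrony relative to DMSO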
Summary of the method: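 The synchrony index is taken as percent change per well between a 40 min baseline and a 40 min recording with compound (0.03–40 uM), at 37C. Rat cortical cultures on multiwell MEAs at DIV 13 or 15, spike threshold 8× rms noise.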

[14] = CCTE_Deisenroth_AIME_96WELL_CTox_Active: Cytotoxicity Assessment (CTOX) in CCTE's 96-well Estrogen Receptor Transactivation Assay with AIME metabolic competence (metabolism positive), Deisenroth Lab (AID 2284028; active = hit-call score of the fitted dose curve at least 0.9, where 1 is the maximum)
Summary of the method: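 Cytotoxicity in VM7Luc4E2 breast cells after 24 h exposure to medium from a 2 h metabolic pre-incubation with induced rat hepatic S9 in alginate microspheres; fluorescent live-cell protease readout, 10-point series 0.002–200 uM, n=4.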

[15] = CCTE_Deisenroth_AIME_96WELL_CTox_Inactive: Cytotoxicity Assessment (CTOX) in CCTE's 96-well Estrogen Receptor Transactivation Assay without AIME metabolic competence (metabolism negative), Deisenroth Lab (AID 2284029; active = hit-call score of the fitted dose curve at least 0.9, where 1 is the maximum)
Summary of the method: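 Metabolism-negative mode: alginate-water lids without rat S9, 2 h pre-incubation of 10-point series (0.002 - 200 uM). Conditioned medium on VM7Luc4E2 cells 24 h; loss of fluorescent live-cell protease signal marks cytotoxicity.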

[16] = molecular target: Estrogen receptor (Homo sapiens) (UniProt P03372); experiment: CCTE_Deisenroth_AIME_384WELL_LUC_Active: CCTE's 384-well Estrogen Receptor Transactivation Assay with AIME metabolic competence (ERTA luciferase; metabolism positive), Deisenroth Lab (AID 2284030; active = hit-call score of the fitted dose curve at least 0.9, where 1 is the maximum)
Summary of the method: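 Readout: bioluminescent luciferase induction in VM7Luc4E2 cells 24 hour after receiving medium from a 2 h rat hepatic S9 (induced, alginate microsphere) metabolism step. Concentrations 0.002 - 200 uM; activity scaled to 17beta-estradiol positive control.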

[17] = CCTE_Deisenroth_AIME_384WELL_CTox_Active: Cytotoxicity Assessment (CTOX) in CCTE's 384-well Estrogen Receptor Transactivation Assay with AIME metabolic competence (metabolism positive), Deisenroth Lab (AID 2284037; active = hit-call score of the fitted dose curve at least 0.9, where 1 is the maximum;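 also: chemicals first conditioned 2 h by alginate-bound induced rat liver S9 before cells; activity means signal loss indicating cell death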)
Summary of the method: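 Chemicals pre-incubated 2 hours with alginate-immobilised phenobarbital/beta-naphthoflavone-induced male Sprague Dawley rat liver S9, then conditioned medium applied 24 hour to VM7Luc4E2 cells. Viability by fluorogenic protease substrate; 10-point series 0.002 - 200 uM.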

[18] = molecular target: Estrogen receptor (Homo sapiens) (UniProt P03372); experiment: CCTE_Deisenroth_AIME_384WELL_LUC_Inactive: CCTE's 384-well Estrogen Receptor Transactivation Assay without AIME metabolic competence (ERTA luciferase; metabolism negative), Deisenroth Lab (AID 2284038; active = hit-call score of the fitted dose curve at least 0.9, where 1 is the maximum;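 also: hits raise estrogen receptor luciferase signal so potencies reflect agonists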)
Summary of the method: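 VM7Luc4E2 ER transactivation, luciferase bioluminescence after 24 h, using medium pre-incubated 2 h with S9-free alginate microspheres. Concentrations 0.002–200 uM; gain of signal fitted relative to 17beta-estradiol.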

Measured: AC50

Oc1ccc(O)cc1
active: [4] 20 µM | [9] 50.2 µM | [11] 71.8 µM
not listed: [16] | [17] | [18]
inactive: all other assays above

Cc1cc(SC2=C(O)C[C@@](CCc3ccc(N)cc3)(C(C)C)OC2=O)c(C(C)(C)C)cc1CO
active: [1] 20 µM | [10] 20 µM
inactive: [2] | [3] | [4] | [5] | [6] | [7] | [8] | [12] | [13]

Cc1c(C)c2c(c(C)c1O)CCC(C)(COc1ccc(CC3SC(=O)NC3=O)cc1)O2 (configuration not stated)
inactive: [1] | [2] | [3] | [4] | [8] | [10]
active: [5] 32.9 µM | [6] 33.1 µM | [7] 0.517 µM | [12] 29.7 µM | [13] 35.5 µM

CN(C)C(=O)NC1(c2ccccc2)CCN(CCC[C@]2(c3ccc(Cl)c(Cl)c3)CCCN(C(=O)c3ccccc3)C2)CC1
inactive: [1] | [4]
active: [2] 1.07 µM | [3] 9.1 µM | [5] 7.4 µM | [6] 1.83 µM | [7] 7.62 µM | [8] 7.5 µM | [10] 0.00118 µM | [12] 8.86 µM | [13] 6.12 µM

CSc1ccc(Oc2ccc(S(N)(=O)=O)cc2CN(C)C)cc1C
active: [3] 36 µM | [5] 31.8 µM | [6] 32.1 µM | [12] 31.7 µM | [13] 31.3 µM
not listed: [9] | [11] | [14] | [15]
inactive: all other assays above

CC(C)COC(=O)CCCCC(=O)OCC(C)C
not listed: [9] | [11] | [14] | [15] | [16] | [17] | [18]
inactive: all other assays above

c1ccc2occc2c1
not listed: [9] | [11] | [14] | [15]
inactive: all other assays above
